Screening data deposited in PubChem BioAssay by National Center for Advancing Translational Sciences (NCATS).
Gal4-VP16 FLuc: counter-screen for ROR gamma inhibitors: Gal4-VP16 reporter; Drosophila S2 Gal4-VP16 UAS-luciferase, luminescence, 20 h; Potency, µM (top dose mostly 53.6 µM), for the others: top-dose activity, negative = inhibition, hits mostly inhibitors; 310,000 compounds, 3.5% hits; AID 2546;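 note: Gal4-VP16 expression switched on by copper sulfate through the metallothionein promoter; potency is the fitted concentration of half-maximal effect; nearly all actives have a fitted effect of over 50% in size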
IL-1B inflam inh: inhibitors of inflammasome signaling (IL-1 beta secretion); THP-1 LPS/ATP IL-1B secretion, AlphaLISA, 16 h; hits give low values; activity change, % at 57.5 µM; 360,000 compounds, 4.7% hits; AID 743279; in the data active = activity change below about -50%; inconclusive = mostly about -30% to -49%
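THP-1 cells pretreated 1 hr with compounds (up to 57.5 uM final), then stimulated with LPS (250 ng/mL final) plus ATP (1.25 mM final); secreted IL-1B measured by AlphaLISA after 16 hr, decreased signal indicating inhibition.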
ELG1 repair inh: inhibitors of ELG1-dependent DNA repair in HEK293T cells | HEK293T ELG1-luciferase reporter, luminescence, 16 h; DNA damage induced by 5-fluorouridine | Potency, µM (titrated, usually from 46.1 µM), for inactives: at the top dose activity change, negative = inhibition, most hits filed as inhibitors | 330,000 compounds, 2.3% hits; note: potency is the fitted concentration of half-maximal effect; nearly all actives have a fitted effect of over 55% in size
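Overnight (16 hr) co-exposure of 2,000 cells/well to 5-fluorouridine and compound at 37 °C preceded detection. Luciferase was quantified via ONE-Glo luminescence; loss of signal denotes inhibition.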
TDP1 cell noCPT: qHTS for Inhibitors of human tyrosyl-DNA phosphodiesterase 1 (TDP1): qHTS in cells in absence of CPT; DT40 Tdp1-/- hTDP1 cells, no CPT, ATP luminescence, 48 h; Potency, µM (top dose mostly 46.2 µM), for inactives: at the highest dose activity change, negative = growth inhibition, most hits filed as inhibitors; 420,000 compounds, 15% hits; note: potency is the fitted concentration of half-maximal effect; nearly all actives have a fitted effect of over 55% in size
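Compound effects on proliferation are scored in DT40 Tdp1-/-;hTDP1 cells in the absence of CPT. ATP levels (CellTiter-Glo luminescence) are recorded after a ≥48 hr, 37 °C incubation.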
RORgamma inh: inhibitors of mouse ROR gamma transcriptional activity | Drosophila S2 Gal4-RORgamma UAS-luciferase reporter, 20 h | 310,000 compounds, 5.4% hits | Potency, µM (top dose mostly 53.6 µM), for inactives: top-dose activity change, negative = inhibition, most hits filed as inhibitors | P51450; note: potency is the fitted concentration of half-maximal effect; nearly all actives have a fitted effect of over 60% in size
Target sequence (P51450 whole entry, looked up, the tested form may be a part): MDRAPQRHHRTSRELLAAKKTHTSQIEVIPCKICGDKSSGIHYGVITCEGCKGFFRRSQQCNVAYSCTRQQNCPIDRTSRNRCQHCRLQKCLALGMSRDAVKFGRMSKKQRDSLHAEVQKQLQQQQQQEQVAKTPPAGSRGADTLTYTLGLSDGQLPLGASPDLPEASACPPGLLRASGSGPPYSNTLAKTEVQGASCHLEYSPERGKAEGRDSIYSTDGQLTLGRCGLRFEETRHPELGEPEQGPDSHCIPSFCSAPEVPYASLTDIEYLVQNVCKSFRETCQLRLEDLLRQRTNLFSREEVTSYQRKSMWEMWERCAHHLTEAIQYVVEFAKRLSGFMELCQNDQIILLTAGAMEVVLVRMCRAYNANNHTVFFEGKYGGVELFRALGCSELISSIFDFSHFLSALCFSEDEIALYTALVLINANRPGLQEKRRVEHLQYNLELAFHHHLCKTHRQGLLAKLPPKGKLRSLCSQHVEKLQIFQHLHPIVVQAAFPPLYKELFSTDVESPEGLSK
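Luminescence from a UAS-regulated Photinus luciferase reporter in stably transfected Drosophila Schneider cells is measured; decreased signal marks ROR gamma inhibition. Fusion expression is induced by 700 uM copper sulfate for 20 hr.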
TDP1 cell CPT: DT40-hTDP1 cell growth loss with CPT. Potency, µM (doses to about 46.2 µM), inactives show at the top dose activity change, negative = growth inhibition, usual class: inhibitors. 420,000 compounds, 12% hits. AID 686979. chicken DT40 Tdp1-/-;hTDP1 cells + 20 nM CPT, ATP luminescence, 48 h; note: potency is the fitted concentration of half-maximal effect; nearly all actives have a fitted effect of over 55% in size
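Cell growth measured by CellTiter-Glo luminescence after a minimum 48 h, 37 C compound exposure with 20 nM CPT in Tdp1-knockout DT40 cells stably expressing hTDP1, seeded 400/well; qHTS titration format.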
An asterisk follows results filed as active; ? = inconclusive; · = no result shown; [ ] = another dose, or the depositor's remark. This is a sample that favours compounds with a hit; in the whole collection about 21% have one here. Unless noted, calls come from the whole dose curve; as a rule, active = well fitted curve in the direction sought with a large enough effect; inconclusive = small, poorly fitted or top-dose-only effect, or another doubt; inactive = no such curve, though single readings can be large; an effect the other way counts as inactive or inconclusive. % is set by controls: 0 for no effect and ±100 for the full control effect.

SMILES	Gal4-VP16 FLuc	IL-1B inflam inh	ELG1 repair inh	TDP1 cell noCPT	RORgamma inh	TDP1 cell CPT
CC(=O)Nc1cc(-c2ccc(C(=O)N3CCOCC3)cc2)cn2c(-c3ccccc3)cnc12	·	-2	·	?	·	?
Cc1nnc(SCC(=O)Nc2ccc3c(c2)OCCO3)n1N	8%	9	10%	-7%	31%	-2%
CCc1ccc(S(=O)(=O)/N=C2\C=C(Nc3ccc(O)cc3)C(=O)c3ccccc32)cc1	11µM*	-103*	3.3µM*	3.3µM*	10µM*	4.1µM*
O=C(CCN1C(=O)/C(=C/c2ccccc2)SC1=S)NCCCN1CCOCC1	3%	-59*	-15%	?	24%	?
O=c1cc(-c2ccccc2O)oc2cc(O)ccc12	-11%	·	·	-20%	-22%	-15%
Cc1cccn2cc(-c3ccccc3)nc12	-26%	7	?	-27%	11µM*	-10%
O=C(Nc1nccs1)c1ccc(Cl)c(S(=O)(=O)N2CCCCC2)c1	?	-12	·	-24%	10µM*	10%
C[C@H](CO)N1C[C@H](C)[C@@H](CN(C)C(=O)c2cnccn2)Oc2cc(C#CCC3CCCC3)ccc2S1(=O)=O	·	-5	·	?	·	?
Cc1cc2nc(C3CCCCC3)c(Cc3ccccc3)n2c(C)c1Br	·	41	·	23µM*	·	?
COc1cccc(C(=O)Nc2ccc3nc(N4CCN(c5ncccn5)CC4)cc(C)c3c2)c1OC	-5%	·	2.6µM*	·	?	·
CC(=O)Nc1ccc(-c2csc(NC(=O)C3CCN(S(=O)(=O)c4cccs4)CC3)n2)cc1	-14%	20	?	8.2µM*	-9%	16µM*
CCOc1ccccc1NC(=O)c1cc(SC)ccc1Cl	1%	47	-8%	18µM*	-9%	?
O=c1c(-c2ccc(F)c(F)c2)nc2cncnc2n1Cc1ccc(F)cc1	?	·	·	16µM*	?	15µM*
O=C(CSc1ncnc2ccccc12)Nc1ccc2c(c1)OCO2	17%	-65*	?	?	37%	?
O=c1c2oc3ccccc3c2n(Cc2cccc(F)c2)c(=O)n1Cc1ccc2c(c1)OCO2	·	·	·	?	·	-29%
COc1ccc(-c2nn(-c3ccccc3)cc2/C=N/Nc2ccc3ccccc3n2)cc1OC	5µM*	-25	12µM*	4.1µM*	1.8µM*	3.3µM*
O=S(=O)(NC1CCc2ccccc21)c1ccc(S(=O)(=O)N2CCCC2)cc1 (stereo not drawn)	-1%	-30	26µM*	?	0%	?
CC1(C(=O)Nc2ccc3[nH]ncc3c2)CCN1C(=O)C/C=C/c1ccccc1 (stereo not drawn)	·	-25	·	18µM*	·	?
Cc1sc2ncnc(Sc3nnc4sc5ccccc5n34)c2c1C	10%	·	6%	·	?	·
C[C@]12c3[nH]c4ccc(Cl)cc4c3CCN1C(=O)[C@@H](CC(=O)NCCc1ccccn1)C[C@@H]2C(=O)N1CCOCC1	·	-27	5%	-29%	·	?
Cc1noc(C)c1NC(=O)Nc1ccc2c(c1)C(=O)N([C@H](C)CO)C[C@H](C)[C@@H](CN(C)S(=O)(=O)c1c(C)noc1C)O2	·	15	26%	-4%	·	1%
COc1ccc(N(C)S(=O)(=O)c2ccc3c(c2)CCN3C(=O)C2CC2)c(OC)c1	-6%	6	-23%	18µM*	40%	16µM*
N=c1c2c(-c3ccccc3)c(-c3ccccc3)oc2ncn1CCN1CCOCC1	-27%	?	?	16µM*	-27%	?
c1ccc(-c2nnc(NC3=NCCC3)o2)cc1	0%[10 µM]	28	?	-13%	7.1µM*	-13%
N#CC(=C1NC(=O)c2ccccc21)c1nc2ccccc2n1CCO	·	-74*	·	8.2µM*	·	?
SMILES	Gal4-VP16 FLuc	IL-1B inflam inh	ELG1 repair inh	TDP1 cell noCPT	RORgamma inh	TDP1 cell CPT
Cc1ccc2c(c1)C(c1ccncc1)=NNC(c1ccccc1)=N2	-13%	1	?	2%	-39%	-12%
O=C(COc1c(Br)cc(Br)c2cccnc12)N1CCc2ccccc2C1	7.9µM*	11	-3%	?	5.6µM*	?
CC(=O)N1CCN(c2ccccc2NC(=O)c2ccc(-c3cccc([N+](=O)[O-])c3)o2)CC1	11%	-11	?	16µM*	-5%	23µM*
C=CCOc1cccc(C(=O)N2CCCC(CNS(=O)(=O)c3cccs3)C2)c1 (stereo not drawn)	-1%	-14	-16%	-14%	19%	-26%
Cc1ccccc1OCC(=O)NCC(c1ccc(Cl)cc1)N1CCCCC1 (stereo not drawn)	·	·	·	13µM*	·	21µM*
O=C1CCC[C@@H](C(C(=O)OCc2ccccc2)C(=O)OCc2ccccc2)C1	19%[10 µM]	·	·	·	2%[10 µM]	·
Cc1cc(OCCCn2ccnc2)cc(C)c1Cl	-5%	1	-21%	?	?	-29%
COc1ccc(CCNC(=O)[C@H](CC(C)C)NC(=O)N2CCn3c2nc2ccccc23)cc1OC	-1%	-66*	9%	?	-1%	-64%
CC(=O)c1ccc(NC(=O)CCNC(=O)c2ccc(Cl)cc2)cc1	-1%	0	13%	-6%	-7%	-10%
CCN(CC)CCNc1nc(C(F)(F)F)nc2c1nnn2Cc1ccccc1	·	-60*	-3%	?	·	-20%
O=C(CSc1nnc(CNC(=O)c2c(F)cccc2Cl)o1)Nc1ccccc1F	·	·	·	-11%	·	20%
O=C(Cc1ccc(NS(=O)(=O)c2ccc(F)cc2)cc1)NCc1ccccc1	10%	19	?	23µM*	26%	?
Nc1cc(=O)nc2cn[nH]n12	·	-1	·	4%	·	10%
Cc1ccc(-n2nc(C)c3nc(CCC(=O)Nc4cccc(C)c4C)c(=O)n(C)c32)cc1	·	·	·	-1%	·	-11%
O=c1oc2ccccc2c2c1C1O[C@](c3ccsc3)(Cc3c1ccc1ccccc31)O2	0%[10 µM]	·	·	·	?	·
S=c1[nH]nc(COc2ccccc2)n1/N=C/c1ccco1	-3%	17	-6%	-14%	7.9µM*	-1%
CCOC(C)(C)C	-2%	·	·	·	-22%	·
